Reference: PubChem BioAssay (NCI)
Compounds without any hit were thinned out: in the full panel of roughly 83,000, 20% have a hit.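 The endpoint reported here, percent growth, reads 100 for growth as untreated, 0 for no net growth and -100 for all cells dead.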 Active and inactive are the calls of the source. The calls were made as follows: active = growth percent below 10; inactive = the rest.

Columns and labels:
Experiment in all cases: NCI-60 one-dose screen, 48 h (100 = growth as untreated, 0 = no growth, -100 = all killed)
Conditions in all cases: 10 µM
SK-MEL-2 melanoma = tested on: SK-MEL-2 melanoma
SN12C renal = tested on: SN12C renal
UO-31 renal = tested on: UO-31 renal
TK-10 renal = tested on: TK-10 renal
ACHN renal = tested on: ACHN renal
CAKI-1 renal = tested on: CAKI-1 renal
A498 renal = tested on: A498 renal
CCRF-CEM leukemia = tested on: CCRF-CEM leukemia
MOLT-4 leukemia = tested on: MOLT-4 leukemia
SR leukemia = tested on: SR leukemia
RPMI-8226 leukemia = tested on: RPMI-8226 leukemia
OVCAR-8 ovarian = tested on: OVCAR-8 ovarian
OVCAR-5 ovarian = tested on: OVCAR-5 ovarian
OVCAR-4 ovarian = tested on: OVCAR-4 ovarian
SK-OV-3 ovarian = tested on: SK-OV-3 ovarian
OVCAR-3 ovarian = tested on: OVCAR-3 ovarian
HS 578T breast = tested on: HS 578T breast
NCI/ADR-RES ovarian = tested on: NCI/ADR-RES ovarian
IGROV1 ovarian = tested on: IGROV1 ovarian

Measured: growth

COc1ccccc1S(=O)(=O)Nc1ccc2c(c1)CN(C)C(=O)N2
inactive: SK-MEL-2 melanoma 47.6% | SN12C renal 53.2% | UO-31 renal 10.2% | TK-10 renal 17.3% | ACHN renal 34.7% | CAKI-1 renal 21.2% | CCRF-CEM leukemia 48.9% | MOLT-4 leukemia 38.4% | SR leukemia 36% | OVCAR-8 ovarian 56.2% | OVCAR-5 ovarian 74.5% | OVCAR-4 ovarian 43.1% | SK-OV-3 ovarian 49.1% | OVCAR-3 ovarian 32.2% | HS 578T breast 33.7% | NCI/ADR-RES ovarian 68.9%
active: A498 renal -2.92% | RPMI-8226 leukemia 4.25%

CCN1CCN(c2nc(NNC(=O)c3cccc(OC)c3)nc(N3CCN(C(c4ccccc4)c4ccccc4)CC3)n2)CC1
inactive: SK-MEL-2 melanoma 75% | SN12C renal 61% | UO-31 renal 27.5% | TK-10 renal 79.7% | ACHN renal 56.1% | CAKI-1 renal 42.2% | A498 renal 75.3% | CCRF-CEM leukemia 48.9% | MOLT-4 leukemia 23.8% | OVCAR-8 ovarian 65% | OVCAR-5 ovarian 101% | SK-OV-3 ovarian 76.1% | IGROV1 ovarian 58.5% | OVCAR-3 ovarian 72.6% | HS 578T breast 64.3% | NCI/ADR-RES ovarian 76.2%
active: SR leukemia -11.8% | RPMI-8226 leukemia 5.26%

Cc1ccccc1[P+](Cc1ccccc1)(c1ccccc1)c1ccccc1
inactive: SN12C renal 29.9% | UO-31 renal 67.8% | TK-10 renal 21.4% | ACHN renal 75.6% | CAKI-1 renal 86.8% | A498 renal 37% | CCRF-CEM leukemia 19.3% | MOLT-4 leukemia 19.3% | OVCAR-8 ovarian 10% | OVCAR-5 ovarian 52% | SK-OV-3 ovarian 43.7% | OVCAR-3 ovarian 26.4% | HS 578T breast 54.4% | NCI/ADR-RES ovarian 104%
active: SK-MEL-2 melanoma -23.1% | SR leukemia 2.45% | RPMI-8226 leukemia -27% | OVCAR-4 ovarian 8.97%

CCOC(=O)C1=C(Nc2ccc(OC)cc2)C(N)=NC1=N
active: A498 renal 6.8% | SR leukemia 4.05%
inactive: SK-MEL-2 melanoma 44.6% | SN12C renal 57% | UO-31 renal 57.1% | TK-10 renal 59.2% | ACHN renal 46.6% | CAKI-1 renal 54.6% | CCRF-CEM leukemia 15.8% | MOLT-4 leukemia 26% | RPMI-8226 leukemia 24.7% | OVCAR-8 ovarian 54.5% | OVCAR-5 ovarian 65.6% | SK-OV-3 ovarian 34.1% | IGROV1 ovarian 65% | OVCAR-3 ovarian 17% | HS 578T breast 48.5% | NCI/ADR-RES ovarian 28.4%

CCCCc1ccc(NC(=O)N(CCCl)N=O)cc1
inactive: SK-MEL-2 melanoma 94.8% | SN12C renal 96.1% | UO-31 renal 81.3% | TK-10 renal 105% | ACHN renal 106% | CAKI-1 renal 99.3% | A498 renal 103% | CCRF-CEM leukemia 88.2% | MOLT-4 leukemia 98.7% | SR leukemia 30.9% | RPMI-8226 leukemia 98.6% | OVCAR-8 ovarian 96.7% | OVCAR-4 ovarian 108% | SK-OV-3 ovarian 95.3% | OVCAR-3 ovarian 105% | NCI/ADR-RES ovarian 115%

O=C(OCc1ncc(-c2ccc(C(F)(F)F)cc2)c(NC2CCCCCC2)n1)c1c(F)c(F)c(F)c(F)c1F
inactive: SK-MEL-2 melanoma 54.6% | SN12C renal 54.1% | UO-31 renal 28.3% | TK-10 renal 63.2% | ACHN renal 27.8% | CAKI-1 renal 89.6% | A498 renal 102% | CCRF-CEM leukemia 15.7% | MOLT-4 leukemia 79.1% | SR leukemia 39.4% | OVCAR-8 ovarian 44.1% | OVCAR-5 ovarian 88.3% | OVCAR-4 ovarian 49.4% | SK-OV-3 ovarian 91.8% | OVCAR-3 ovarian 29.8% | HS 578T breast 65.3% | NCI/ADR-RES ovarian 96.3%
active: RPMI-8226 leukemia -6.54%

O=c1oc2cc(OS(=O)(=O)C3CC3)ccc2c2c1CCCCCC2
inactive: SK-MEL-2 melanoma 103% | SN12C renal 82.8% | UO-31 renal 83.4% | TK-10 renal 121% | ACHN renal 82.1% | CAKI-1 renal 79.4% | A498 renal 63.8% | CCRF-CEM leukemia 64.4% | MOLT-4 leukemia 65.6% | SR leukemia 52.7% | RPMI-8226 leukemia 49.3% | OVCAR-8 ovarian 82.6% | OVCAR-4 ovarian 65.3% | SK-OV-3 ovarian 89.1% | IGROV1 ovarian 103% | OVCAR-3 ovarian 68.7% | HS 578T breast 106% | NCI/ADR-RES ovarian 68.4%

C[C@]12CC[C@H]3[C@@H](CC=C4C[C@@H](O)CC[C@@]43C)[C@@H]1CC[C@@H]2C(=O)C/C=N/O
active: UO-31 renal -94.6%
inactive: SK-MEL-2 melanoma 95.9% | SN12C renal 91.7% | TK-10 renal 99.5% | ACHN renal 89.4% | CAKI-1 renal 83.2% | A498 renal 90.1% | CCRF-CEM leukemia 71.8% | MOLT-4 leukemia 69.2% | SR leukemia 91.6% | RPMI-8226 leukemia 59.6% | OVCAR-8 ovarian 91.9% | OVCAR-5 ovarian 106% | OVCAR-4 ovarian 83.6% | SK-OV-3 ovarian 97.1% | OVCAR-3 ovarian 89.8% | HS 578T breast 92.5% | NCI/ADR-RES ovarian 84.4%
